# PubChem BioAssay (Tox21)
# Inconclusive results are not listed. Calls of active or inactive are those of the source. Calls come from the whole dose curve; as a rule, active = well fitted curve in the direction sought with a large enough effect in the repeat runs; inconclusive = weak or mixed curves; inactive = no such curve, though single readings can be large; an effect the other way counts as inactive or inconclusive.
# Biological target: Androgen receptor (Homo sapiens) (UniProt P10275)
# Assay: qHTS assay to identify small molecule agonists of the androgen receptor (AR) signaling pathway using the MDA cell line (AID 743040; note: nearly all actives have a fitted effect of over 20% in size)
# Conditions: MDA-kb2 AR-luc cells, MMTV luciferase, 16 h; series mostly up to 70.3 µM; activity change: at the top concentration
# Method in brief: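 Cells plated, 5 h at 37C/0% CO2; compound or DMSO pinned; 16 h at 37C; ONE-Glo added; luminescence measured after 30 min at room temperature. Reporter line: MDA-kb2 with MMTV-luciferase responsive to AR and GR.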
# % is set by controls: 0 for no effect and ±100 for the full control effect.
# Chain of Androgen receptor (Homo sapiens) (P10275 whole entry, looked up): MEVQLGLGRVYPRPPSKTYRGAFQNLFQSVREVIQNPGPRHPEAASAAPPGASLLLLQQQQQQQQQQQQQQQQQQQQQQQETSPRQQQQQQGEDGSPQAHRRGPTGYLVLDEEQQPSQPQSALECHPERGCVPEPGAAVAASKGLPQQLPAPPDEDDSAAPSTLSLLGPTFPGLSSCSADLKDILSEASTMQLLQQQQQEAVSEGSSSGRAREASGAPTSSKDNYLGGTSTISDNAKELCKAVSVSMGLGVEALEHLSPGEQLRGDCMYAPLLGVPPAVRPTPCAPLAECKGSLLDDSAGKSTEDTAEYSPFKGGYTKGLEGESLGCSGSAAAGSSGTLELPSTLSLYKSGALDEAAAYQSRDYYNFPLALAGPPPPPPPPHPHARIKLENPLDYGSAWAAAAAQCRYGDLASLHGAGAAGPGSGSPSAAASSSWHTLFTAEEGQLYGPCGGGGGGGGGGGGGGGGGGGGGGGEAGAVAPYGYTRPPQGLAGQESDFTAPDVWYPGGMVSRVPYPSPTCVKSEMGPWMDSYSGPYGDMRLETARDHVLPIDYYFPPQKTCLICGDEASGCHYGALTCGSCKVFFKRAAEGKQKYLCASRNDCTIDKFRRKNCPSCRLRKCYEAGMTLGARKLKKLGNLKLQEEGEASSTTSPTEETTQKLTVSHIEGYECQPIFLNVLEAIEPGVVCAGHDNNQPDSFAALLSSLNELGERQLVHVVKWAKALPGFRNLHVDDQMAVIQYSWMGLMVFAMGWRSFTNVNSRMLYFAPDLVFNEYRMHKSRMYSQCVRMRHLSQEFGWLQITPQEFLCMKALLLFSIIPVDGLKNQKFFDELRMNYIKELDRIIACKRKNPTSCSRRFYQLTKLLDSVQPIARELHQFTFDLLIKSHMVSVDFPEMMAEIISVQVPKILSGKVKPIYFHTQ
Structure (SMILES),activity change,Potency
OCCN(CCO)c1nc(N2CCCCC2)c2nc(N(CCO)CCO)nc(N3CCCCC3)c2n1,0.617% (inactive),–
CC(C)(C)C(=O)OCOC(=O)C1N2C(=O)CC2S(=O)(=O)C1(C)C (stereo not given),1.52% (inactive),–
CCCCCCCCNC(C)C(O)c1ccc(SC(C)C)cc1 (stereo not given),-13.4% (inactive),–
COc1ccc(C(=O)/C(Br)=C\C(=O)O)cc1,–,inactive

# Tested on: not listed separately
# Assay: qHTS assay to identify small molecule antagonists of the androgen receptor (AR) signaling pathway using the MDA cell line - cell viability counter screen (AID 743041; note: nearly all actives have a fitted effect of over 45% in size; note: potency is the fitted concentration of half-maximal effect)
# Conditions: MDA-kb2 viability, CellTiter-Fluor, 16 h, cells co-treated with R1881 androgen agonist; series mostly up to 70.3 µM; viability change, negative = cytotoxic: at the top concentration
# Method in brief: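 Cells were plated at 3,000 per well and left 5 h. Compounds in DMSO were then pinned in, followed by R1881. After 16 h at 37C, CellTiter-Fluor fluorescence gave viability.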
Structure (SMILES),Potency,"viability change, negative = cytotoxic"
CNc1ccc(O)cc1,61 µM (active),–
CCCCCCCCCCCC[N+](C)(C)CCCCCCCCCCCC,27.3 µM (active),–
CC(=O)S[C@@H]1CC2=CC(=O)CC[C@]2(C)[C@H]2CC[C@@]3(C)[C@@H](CC[C@@]34CCC(=O)O4)[C@H]12,inactive,–
O=C(OC[C@H]1O[C@@H](OC(=O)c2cc(O)c(O)c(OC(=O)c3cc(O)c(O)c(O)c3)c2)[C@H](OC(=O)c2cc(O)c(O)c(OC(=O)c3cc(O)c(O)c(O)c3)c2)[C@@H](OC(=O)c2cc(O)c(O)c(OC(=O)c3cc(O)c(O)c(O)c3)c2)[C@@H]1OC(=O)c1cc(O)c(O)c(OC(=O)c2cc(O)c(O)c(O)c2)c1)c1cc(O)c(O)c(OC(=O)c2cc(O)c(O)c(O)c2)c1,22.1 µM (active),–
CO[Si](CCCNc1ccccc1)(OC)OC,–,1% (inactive)
S=c1[nH]c2ccccc2s1,inactive,–
Cc1cccc(S(=O)(=O)O)c1C,–,-1.17% (inactive)
O=[N+]([O-])c1cc([N+](=O)[O-])c2ccc(S(=O)(=O)O)cc2c1O,27.1 µM (active),–
CCOC(=O)O[C@H](C)OC(=O)c1ccc2c(c1)cc(C(=O)NC1CCN(C(C)C)CC1)n2Cc1cc(-c2ccc(Cl)s2)on1,57.1 µM (active),–
CCCCCCCCCCCCCCCC[N+](C)(C)CCN(Cc1ccc(OC)cc1)c1ncccn1,–,1.15% [at 32.5 µM] (inactive)
O=C(Oc1cccc2cccnc12)c1ccccc1,6.99 µM (active),–
CSc1cnc(C)cn1,–,4.53% [at 95 µM] (inactive)
CCC(N)(CO)CO,–,26.6% [at 95 µM] (inactive)
CCCC1O[C@@H]2C[C@H]3[C@@H]4CCC5=CC(=O)C=C[C@]5(C)[C@H]4[C@@H](O)C[C@]3(C)[C@]2(C(=O)CO)O1 (stereo not given in full),inactive,–
Clc1ccccc1C(c1ccccc1)(c1ccccc1)n1ccnc1,–,-0.487% [at 32.5 µM] (inactive)
CC(C)(C)C(=O)OCOC(=O)C1N2C(=O)CC2S(=O)(=O)C1(C)C (stereo not given),–,-3.6% (inactive)
C1CCCC1,–,-9.1% (inactive)
Cc1c(C)c2c(c(C)c1OC(=O)CCC(=O)O)CC[C@@](C)(CCC[C@H](C)CCC[C@H](C)CCCC(C)C)O2,inactive,–

Structure (SMILES),Potency,"viability change, negative = cytotoxic"
O=[N+]([O-])c1cc(Cl)c(Cl)c(Cl)c1Cl,–,0.565% (inactive)
CC(NN)c1ccccc1 (stereo not given),–,2.3% (inactive)
Oc1cccc2cc3cccc(O)c3c(O)c12,–,0.215% [at 95 µM] (inactive)
CC(C)c1ccc2c(c1)CC[C@H]1[C@](C)(CN)CCC[C@]21C,24.3 µM (active),–
C[C@H](CCC(=O)O)[C@H]1CC[C@H]2[C@@H]3CC[C@@H]4C[C@H](O)CC[C@]4(C)[C@H]3CC[C@]12C,inactive,–
On1ccccc1=S,0.959 µM (active),–
Cc1cc(C2CCCCC2)n(O)c(=O)c1,–,3.1% [at 32.5 µM] (inactive)
COc1cc(/C=C/C(=O)O[C@H]2CC[C@]34C[C@]35CC[C@]3(C)[C@@H]([C@H](C)CCC=C(C)C)CC[C@@]3(C)[C@@H]5CC[C@H]4C2(C)C)ccc1O,inactive,–
Cc1ccc(-n2nc(C(C)(C)C)cc2NC(=O)Nc2ccc(OCCN3CCOCC3)c3ccccc23)cc1,–,-13.7% (inactive)
CCOC(=O)/C=C(C)/C=C/C=C(C)/C=C/c1c(C)cc(OC)c(C)c1C,–,-1.67% (inactive)
COc1cccc(N)c1,–,-4.59% [at 95 µM] (inactive)
Cn1cc(C(=O)[C@@H]2CCc3nc[nH]c3C2)c2ccccc21,–,-0.0152% (inactive)
O=C(OCC(COC(=O)c1ccccc1)(COC(=O)c1ccccc1)COC(=O)c1ccccc1)c1ccccc1,–,7.22% (inactive)
CN(C)c1ccc(SC#N)cc1,–,-22.6% (inactive)
CC(=O)OCC(C)OC(C)=O (stereo not given),–,-2.81% (inactive)
CCc1cc(SCc2sc(-c3ccc(C(F)(F)F)cc3)nc2CN2CCN(c3ccc(OC)cc3)CC2)ccc1OCC(=O)O,–,-2.78% (inactive)
C=CC(=O)OCCn1c(=O)n(CCOC(=O)C=C)c(=O)n(CCOC(=O)C=C)c1=O,30.6 µM (active),–
CCCCCCCCCCCCCCCS(=O)(=O)Oc1ccccc1,–,-16.9% (inactive)
